Compounds without any hit were thinned out: in the full panel of roughly 79,000, 15% have a hit. Calls of active or inactive are those of the source. No stated cut-off is given here; in the data, active means growth inhibition above about 70%; inactive means the rest.
Key:
[1] = NCI Yeast Anticancer Drug Screen. Data for the rad50 strain (AID 155);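 further: 0% = growth of vehicle-only cultures of the same strain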; details: S. cerevisiae rad50 strain growth inhibition, hits give high values
How it was run: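 Growth of the mutant yeast was measured after compound exposure and referenced to vehicle-treated cultures.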

[2] = NCI Yeast Anticancer Drug Screen. Data for the mec2-1 strain (AID 157); details: S. cerevisiae mec2-1 strain, hits give high values
How it was run: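 Using mec2-1 yeast: add compound, measure growth, express inhibition versus vehicle-treated cultures.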

[3] = NCI Yeast Anticancer Drug Screen. Data for the sgs1 mgt1 strain (AID 161);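 further: 0% = growth of cultures given vehicle only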; details: S. cerevisiae sgs1 mgt1 strain, hits give high values
How it was run: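 This yeast growth screen uses a strain with defined DNA-repair lesions; compound-treated growth is compared with vehicle-treated growth.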

[4] = NCI Yeast Anticancer Drug Screen. Data for the cln2 rad14 strain (AID 165);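 further: 0% = growth equal to vehicle treated cultures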; details: S. cerevisiae cln2 rad14 strain, hits give high values
How it was run: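 Yeast strain cln2 rad14, bearing defects in cell cycle control and DNA repair, serves as the test system; values reflect growth inhibition compared with vehicle.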

[5] = NCI Yeast Anticancer Drug Screen. Data for the bub3 strain (AID 167); details: S. cerevisiae bub3 mutant strain, hits give high values
How it was run: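 Whole-cell yeast assay. The mutant strain was incubated with compounds, and growth inhibition was determined by comparison with vehicle-treated cells.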

[6] = NCI Yeast Anticancer Drug Screen. Data for the mlh1 rad18 strain (AID 175); details: S. cerevisiae mlh1 rad18 strain growth inhibition, hits give high values
How it was run: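 Steps: expose repair-defective yeast to compound; measure growth; express inhibition against vehicle-treated controls.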

[7] = at 5.0 µM (retest, dose inferred, filed as 0.5)
[8] = at 50.0 µM (retest, dose inferred, filed as 5.0)

Measured: growth inhibition

CC(C(=O)N1C(=O)N(C(=O)C(C)C(O)c2ccccc2)C(c2ccccc2)C1c1ccccc1)C(O)c1ccccc1 (stereo not given)
active: [1]; [8] 91% | [1]; at 50.0 µM 89.2% | [2]; [8] 92% | [2]; at 50.0 µM 91.5% | [3]; [8] 91% | [3]; at 50.0 µM 91.9% | [4]; [8] 89% | [4]; at 50.0 µM 90.1% | [5]; [8] 96% | [5]; at 50.0 µM 88.2% | [6]; [8] 91% | [6]; at 50.0 µM 91.3%
inactive: [1]; [7] 3% | [2]; [7] -10% | [3]; [7] -9% | [4]; [7] 29% | [5]; [7] -18% | [6]; [7] 23%

Cc1coc(C)c1C(=S)Nc1ccc(Cl)c(C(=O)OC(C)C)c1
active: [1]; [8] 81% | [1]; at 50.0 µM 84% | [2]; [8] 77% | [2]; at 50.0 µM 82.5% | [3]; [8] 81% | [3]; at 50.0 µM 85.2% | [4]; [8] 88% | [4]; at 50.0 µM 81.8% | [5]; [8] 87% | [5]; at 50.0 µM 82.9% | [6]; [8] 86% | [6]; at 50.0 µM 81.6%
inactive: [1]; [7] 6% | [2]; [7] -8% | [3]; [7] -3% | [4]; [7] 20% | [5]; [7] -15% | [6]; [7] -9%

Cc1ccccc1CN(C)CCO
inactive: [1]; [7] 0% | [1]; [8] -8% | [1]; at 50.0 µM 65.7% | [2]; [7] -1% | [2]; [8] 2% | [2]; at 50.0 µM 17.3% | [3]; [7] 2% | [3]; [8] 13% | [3]; at 50.0 µM 14.1% | [4]; [7] -8% | [4]; [8] -1% | [4]; at 50.0 µM 56.8% | [5]; [7] -5% | [5]; [8] -5% | [5]; at 50.0 µM 13.6% | [6]; [7] -5% | [6]; [8] -6% | [6]; at 50.0 µM 13.8%

FC(F)(F)c1cccc(N2CCN(c3c4c(nc5ccccc35)CCCCC4)CC2)c1
inactive: [1]; [7] -4% | [2]; [7] 4% | [3]; [7] 11% | [4]; [7] -14% | [5]; [7] -4% | [6]; [7] 22%
active: [1]; [8] 96% | [1]; at 50.0 µM 95.5% | [2]; [8] 99% | [2]; at 50.0 µM 97.7% | [3]; [8] 98% | [3]; at 50.0 µM 93.8% | [4]; [8] 96% | [4]; at 50.0 µM 95.5% | [5]; [8] 97% | [5]; at 50.0 µM 92% | [6]; [8] 98% | [6]; at 50.0 µM 95.7%

O=C1c2ccccc2C(=O)c2cc(O)ccc21
inactive: [1]; [7] 34% | [2]; [7] -13% | [2]; at 50.0 µM 56.1% | [3]; [7] 2% | [3]; at 50.0 µM 69% | [4]; [7] 11% | [4]; [8] 54% | [4]; at 50.0 µM 64.4% | [5]; [7] 44% | [6]; [7] 15%
active: [1]; [8] 91% | [1]; at 50.0 µM 84.8% | [2]; [8] 77% | [3]; [8] 82% | [5]; [8] 84% | [5]; at 50.0 µM 80.3% | [6]; [8] 87% | [6]; at 50.0 µM 85%

O=C1c2sccc2-c2cccc3cccc1c23 (tested in a mixture with another compound)
active: [1]; [7] 87% | [1]; [8] 98% | [1]; at 50.0 µM 97.2% | [2]; [8] 99% | [2]; at 50.0 µM 98% | [3]; [8] 99% | [3]; at 50.0 µM 96.2% | [4]; [8] 96% | [4]; at 50.0 µM 82.5% | [5]; [8] 98% | [5]; at 50.0 µM 83.2% | [6]; [7] 86% | [6]; [8] 98% | [6]; at 50.0 µM 95%
inactive: [2]; [7] 63% | [3]; [7] 59% | [4]; [7] 20% | [5]; [7] 29%

COC1CCCCC1C(=O)C(C#N)C1CCCCC1C1CCCCC1 (stereo not given)
inactive: [1]; [7] 4% | [1]; [8] -2% | [2]; [7] 3% | [2]; [8] -6% | [3]; [7] 7% | [3]; [8] 7% | [4]; [7] -5% | [4]; [8] 0% | [5]; [7] -3% | [5]; [8] -3% | [6]; [7] 0% | [6]; [8] 3%
active: [1]; at 50.0 µM 96% | [2]; at 50.0 µM 95.5% | [3]; at 50.0 µM 97% | [4]; at 50.0 µM 98.5% | [5]; at 50.0 µM 96.7% | [6]; at 50.0 µM 98.3%

C/C(=N\NC(=S)Nc1ccc([N+](=O)[O-])cc1)c1nc2ncccc2[nH]1
active: [1]; [8] 71% | [1]; at 50.0 µM 72.3% | [2]; [8] 89% | [3]; [8] 70% | [4]; [8] 93% | [5]; [8] 95% | [5]; at 50.0 µM 75.5% | [6]; [8] 92%
inactive: [1]; [7] -8% | [2]; [7] -22% | [2]; at 50.0 µM 61% | [3]; [7] -14% | [3]; at 50.0 µM 62.2% | [4]; [7] 5% | [4]; at 50.0 µM 67.2% | [5]; [7] -35% | [6]; [7] 4% | [6]; at 50.0 µM 60.1%

CCOC(=O)N(c1ccccc1)N(CC)C(=O)/C(C)=N/Nc1ccc([N+](=O)[O-])cc1
inactive: [1]; [7] 6% | [2]; [7] 5% | [3]; [7] 9% | [4]; [7] 10% | [5]; [7] -10% | [6]; [7] -1%
active: [1]; [8] 93% | [1]; at 50.0 µM 97.7% | [2]; [8] 94% | [2]; at 50.0 µM 95.8% | [3]; [8] 94% | [3]; at 50.0 µM 97.7% | [4]; [8] 95% | [4]; at 50.0 µM 92.2% | [5]; [8] 92% | [5]; at 50.0 µM 95.8% | [6]; [8] 94% | [6]; at 50.0 µM 97%

O=C(O)CCCCCCCCCC[S+](CCO)CCO
inactive: [1]; [7] -2% | [1]; [8] 31% | [1]; at 50.0 µM 43.2% | [2]; [7] 3% | [2]; [8] 29% | [2]; at 50.0 µM 26.4% | [3]; [7] 2% | [3]; [8] 50% | [3]; at 50.0 µM 62.1% | [4]; [7] 20% | [4]; [8] 12% | [4]; at 50.0 µM 67.5% | [5]; [7] 3% | [5]; [8] 12% | [5]; at 50.0 µM 37.4% | [6]; [7] 1% | [6]; [8] 44% | [6]; at 50.0 µM 34.5%
